From PubChem BioAssay
In the library only some 6.5% were active in any assay of this set; here they are far more common.
FMDV inh: antivirals against foot and mouth disease virus | FMDV antiviral cell-based qHTS | Potency, µM (series often up to 57.9 µM), without a hit: top-dose activity change, negative = inhibition, actives largely listed as inhibitors | actives 1.2% (n = 410,000); calls by dose curve; tested in HEK293T cells; also: read-out not given here; potency is read from the fitted curve at half-maximal effect; nearly all actives have a fitted effect of over 45% in size
HCMV antiviral: inhibitors of human cytomegalovirus; HFF cells, HCMV-luciferase reporter, 72 h; hits give low values; activity change, negative = inhibition, % at 57.5 µM; actives 4.5% (n = 410,000); AID 1259415; in the data active = activity change below about -60%; inconclusive = no clear call, values can overlap the other calls; inactive = above about -39%
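HFF cells seeded 16 h at 37C, treated with compounds, infected with luciferase-reporter HCMV at MOI 1 PFU/cell; luciferase read at 72 h post infection, normalized to buffer-only and Salinomycin controls.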
LASV entry inh: blocks Lassa virus binding to or entry into cells; Lassa virus pseudotype entry inhibition, cell reporter; Potency, µM (highest dose often 37.9 µM), without a hit: top-dose activity change, negative = inhibition, usual class: inhibitors; actives 1.2% (n = 300,000); AID 540256; calls by dose curve; tested in HEK293 cells; also: potency is read from the fitted curve at half-maximal effect; nearly all actives have a fitted effect of over 50% in size
Vaccinia Venus: vaccinia inhibition (Venus reporter). Potency, µM (doses to about 36.5 µM), for the others: at the top dose activity change, negative = inhibition, most hits filed as inhibitors. actives 0.46% (n = 330,000). Vaccinia virus Venus reporter expression, fluorescence. AID 720580; calls by dose curve; tested in A549 cells; also: potency is read from the fitted curve at half-maximal effect; nearly all actives have a fitted effect of over 30% in size
MARV entry inh: Marburg virus entry inhibition. Marburg virus pseudotyped entry inhibition, cell reporter. Potency, µM (highest dose often 37.8 µM), for inactives: top-dose activity change, negative = inhibition, actives largely listed as inhibitors. actives 1.8% (n = 300,000). AID 540276; calls by dose curve; tested in HEK293 cells; also: potency is read from the fitted curve at half-maximal effect
VACV mCherry inh: inhibitors of vaccinia virus infection (mCherry reporter signal); Potency, µM (top dose mostly 36.5 µM), for the others: at the highest dose activity change, negative = inhibition, hits mostly inhibitors; AID 720579; actives 0.63% (n = 310,000); Vaccinia virus mCherry reporter infection, fluorescence; calls by dose curve; tested in A549 cells; also: potency is read from the fitted curve at half-maximal effect; nearly all actives have a fitted effect of over 35% in size
Starred values were filed as active, the others as inactive; i = inactive; u = inconclusive; x = not tested or not shown; ! = not active in a repeat; [ ] = another dose, or the depositor's remark. % is scaled to controls: 0 for no effect and ±100 for the full control effect.

SMILES	FMDV inh	HCMV antiviral	LASV entry inh	Vaccinia Venus	MARV entry inh	VACV mCherry inh
CCOC(=O)N/N=C/c1cn(CCCOc2ccc(C)cc2)c2ccccc12	-12%	-5	u	-24%	7.1µM*	u
Cc1cccc(NC(=O)c2ccccc2-c2ccccc2)c1	-18%	-104*	3%	-12%	-13%[46.1 µM]	-12%
COc1ccc(-c2cc3nc4n(c(=O)c3s2)CCC4)cc1	0%	-23	u	x	1.6µM*	x
Cc1noc(-c2ccc(Cl)cc2)c1C(=O)O/N=C(\N)c1ccc(C(C)(C)C)cc1	25µM*	-100*	u	-9%	u	-11%
Cn1cccc1C(=O)N1CCC2(CC1)CN(C(=O)Nc1cccc(C#N)c1)C2	-20%	x	x	x	x	x
O=C(CSc1ccc(-c2ccccn2)nn1)Nc1ccc(F)c(F)c1	-28%	-90*!	u	u	-23%	u
O=C(NCc1ccccc1Cl)c1cc2c(s1)-c1ccc(Cl)cc1SC2	39%	-25	-3%[46.1 µM]	-16%	1%[46.1 µM]	1%
CCOc1cccc(C(=O)Nc2nc(-c3ccc(S(=O)(=O)N4CCOCC4)cc3)cs2)c1	18µM*	-13	u	-24%	-1%	x
Cc1cccc(N2CCN(c3ncnc4onc(C)c34)CC2C)c1 (stereo not given)	3.2µM*	-100*	u	-13%[7.34 µM]	x	-10%[7.34 µM]
Cc1ccccc1Nc1cc2ccccc2c(=O)[nH]1	-12%	x	14%	10µM*	-19%[46.1 µM]	x
CC(=O)OC1CC2C(C)(C)C=CC(=O)[C@@]2(C)C2CC[C@@]3(C)C(c4ccoc4)OC(=O)C4OC43[C@]12C (stereo not given in full)	8%	x	x	-12%	x	-3%
CCC[C@H]1CN(Cc2cccnc2)C(=O)[C@H]1CC(=O)Nc1ccc(Br)cc1	x	x	6%[46.1 µM]	x	x	x
Cc1cc(N/N=C/c2ccc(Cl)cc2)nc(NCc2ccccc2)n1	-14%	-13	u	-11%	u	u
CC(C)(C)c1ccc(C(=O)O/N=C(\N)c2ccccc2)cc1	0.71µM*	-94*	x	-6%	x	5%
Cc1cnc(NC(=O)c2ccc3c(c2)OCCO3)s1	10µM*	-80*	x	x	x	x
CCOc1cc(-c2ccc(OC(=O)c3ccc(OC)cc3)c(OC)c2)cc(=O)c2c(C)oc(C)c12	-19%	17	-29%[46.1 µM]	0%	-17%[46.1 µM]	2%
COc1ccc(/C=C/C(=O)c2ccc3c(c2)OCO3)cc1OC	24%	u	4%	-10%	u	-12%
COc1ccc(OC)c(/C=C/C(=O)c2ccc3c(c2)OCCO3)c1	-9%	-100*	x	x	x	x
OCc1cc2c(cn1)[nH]c1ccccc12	-3%	x	x	-8%	x	-14%
CC(C)N(C(=O)[C@H]1C[C@H](CC(=O)NCC23CC4CC(CC(C4)C2)C3)C(=O)N2CCc3c([nH]c4cc(-c5ccco5)ccc34)[C@]12C)C(C)C	-26%	-21	x	u	x	28µM*
COc1cccc(OC)c1OCCNC[C@@H]1CSc2ccccc2O1	x	x	x	x	26µM*	x
CCOc1ccc(Br)cc1S(=O)(=O)Nc1cccc(S(=O)(=O)NC2=NCCC2)c1	34%	-6	x	x	x	x
Cc1c(NC(=S)N/N=C\c2ccccc2O)c(=O)n(-c2ccccc2)n1C	18%	-27	-19%	u	-17%	13µM*
Cc1cccc(C(=O)NCC(=O)OCc2cc(=O)n3nc(C)sc3n2)c1	-28%	-1	-4%[46.1 µM]	-7%	x	-3%
O=C(CSC1=NCCN1)NC(c1ccccc1)c1ccccc1	32µM*	40	u	-14%	-18%	-5%
CC(C)c1ccc(C(=O)NCCCN2CCN(CCCNC(=O)c3ccc(C(C)C)cc3)CC2)cc1	u	-80*	11µM*	u	u	-1%
COC(=O)c1ccc(-c2cccc3c2OC(CNC(=O)c2ccc4c(c2)OCCO4)C3)nc1 (stereo not given)	11%	x	x	u	x	u
COc1ccc(CNC(=O)/C=C/c2ccco2)cc1OC	-8%	-89*	1%	-4%	-3%[46.1 µM]	i
CNC(=S)N(CCc1cccc(C)c1)Cc1cc2cc(OC)c(OC)cc2[nH]c1=O	-22%	-36	0%	-12%	u	i
